# PubChem BioAssay (NCATS)
# Results filed as inconclusive are left out. Entries that show only a call come without a potency. The source made the active and inactive calls. Unless noted, calls come from the whole dose curve; as a rule, active = well fitted curve in the direction sought with a large enough effect; inconclusive = small, poorly fitted or top-dose-only effect, or another doubt; inactive = no such curve, though single readings can be large; an effect the other way counts as inactive or inconclusive.
# Assays:
# [1] = Inducers of the Endoplasmic Reticulum Stress Response (ERSR) in human glioma: Validation (AID 504836)
# In short: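 Stably transfected U87-MG human glioma cells carrying a GRP78-based luminescent sensor were seeded at 1000 cells/well, pin-dosed with compounds and incubated 16 h. Luciferase reagent was then added, and end-point luminescence was read after 10 min at room temperature.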
# [2] = biological target: Thyrotropin-releasing hormone receptor (Homo sapiens) (UniProt P34981); test: qHTS for Small Molecule Agonists and Allosteric Enhancers of Human TRH Receptor: Validation Screen for Agonists (AID 493127;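 active = calcium activation more than 3 SD above the typical response in the agonist read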;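 note: intracellular calcium rise by fluo-8 fluorescence before TRH EC20 addition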); details: TRH receptor agonist cell assay; at 2 µM; stronger effect = higher value
# In short: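 Read-out: intracellular calcium release measured kinetically by FDSS (fluo-8, ex 480/em 530 nm), 1 reading/s after a 10-cycle baseline. TRHR cells, 2000/well, cultured 18 h at 33.5C, dye-loaded at room temp. Compound-evoked positive calcium signal flags agonists.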
# [3] = Nrf2 qHTS screen for inhibitors: Validation (AID 493153; active = well fitted inhibition curve with a large enough effect in the main read-out, with a control signal flat, not every such curve was filed as active); details: viability change: measured here: cytotoxicity max response
# In short: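 Concentration-response test in A549 ARE_Fluc reporter cells (5% FBS OPTI-MEM), compound exposure 18-24 h at 37°C, 5% CO2. Cell viability measured first by CellTiter-Fluor fluorescence; ARE-driven luciferase luminescence then measured as Nrf2 activity.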
# [4] = qHTS for Inhibitors of Cell Surface uPA Generation: Validation Assay (AID 493164);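 note: RAW 264.7 macrophage cells exposed to compound for 18 h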
# In short: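 Compounds are titrated over seven points (2.45 nM–38.3 uM final) onto pre-plated RAW 264.7 cells and incubated for 18 h. Retained intracellular ATP, measured with ATP-Lite, indicates blocked lethal factor entry.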
# [5] = biological target: Galactokinase (Homo sapiens) (UniProt P51570); test: qHTS Validation Assay for Inhibitors of Human Galactokinase (GALK) (AID 493189)
# In short: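 GALK (5 nM) with 35 uM ATP and 100 uM galactose in HEPES pH8.0, MgCl2, NaCl, DTT, BSA; 1 h at room temperature. Residual ATP read by Kinase-Glo Plus luminescence after 10 min.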
# [6] = Validation screen for small molecules that induce DNA re-replication in SW480 colon adenocarcinoma cells (AID 504364)
# In short: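 Read-out: total Hoechst intensity of nuclei by fluorescence scanning imager; hits raise the fraction of nuclei with elevated DNA content. Cells received compound for 48 hr at 37 C before a 40 min stain.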
# [7] = biological target: Peptidyl-prolyl cis-trans isomerase NIMA-interacting 1 (Homo sapiens) (UniProt Q13526); test: qHTS Validation Assay to Find Inhibitors of Pin1 (AID 504536; active = well fitted inhibition curve with a large enough effect in the polarisation, with a control signal flat, not every such curve was filed as active; the % refers to the polarisation)
# In short: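 Fluorescence polarization competition: compounds (titration) displace HiFluor-488-labeled Pin1-1b peptide from Pin1 (0.3 uM final) in pH 7.5 HEPES buffer with DTT, 10 min at room temperature; %Activity normalized to no-enzyme wells, curves fitted.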
# [8] = biological target: Phosphoglycerate kinase, glycosomal (Trypanosoma brucei brucei) (UniProt P07378); test: qHTS Validation Assay to Find Inhibitors of Phosphoglycerate Kinase (AID 504547)
# In short: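 In TEA buffer (100mM, pH 7.6) containing 5mM MgCl2 and 0.01% Tween-20, the GAPDH-coupled PGK reaction proceeded for 60 minutes at room temperature before a single luminescence reading using Kinase-Glo Plus.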
# [9] = biological target: phosphoglycerate mutase (Leishmania major) (UniProt Q4Q090); test: qHTS Validation Assay to Find Inhibitors of Phosphoglycerate Mutase (AID 504548);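 note: end-point luminescence from Kinase-GloPlus after the PGAM reaction; series mostly up to about 58 µM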
# In short: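 Inhibition of L. major PGAM was assessed by Kinase-GloPlus luminescence following a 45-minute room-temperature reaction with enzyme at 1.25nM final.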
# [10] = biological target: Ubiquitin carboxyl-terminal hydrolase 1 (Homo sapiens) (UniProt O94782); test: Inhibitors of USP1/UAF1: Pilot qHTS (AID 504865);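 note: rhodamine fluorescence freed from ubiquitin-rhodamine substrate followed over time; top concentration of the series differs between compounds; nearly all actives have a fitted effect of over 35% in size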
# In short: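 USP1/UAF1 complex (1nM) preincubated with compound 15 min at room temperature, then Ub-Rho substrate (150nM final) added. Fluorescence read kinetically at 480/540 nm, 6 reads every 60 seconds. Buffer: 50mM HEPES pH 7.8, 0.5mM EDTA, 0.1 mg/ml BSA, 1mM TCEP, 0.01% Tween-20.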
# [11] = qHTS for Inhibitors of ATXN expression: Validation of Cytotoxic Assay (AID 588349)
# In short: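 Cytotoxicity counter-screen: HEK293 cells exposed to compound titrations, 72 hr, 37 degrees C. Read-out is intracellular ATP (CellTiter Glo luminescence) as a viability measure.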
# [12] = qHTS for Inhibitors of ATXN expression: Validation (AID 588378); note: series mostly up to about 57 µM; nearly all actives have a fitted effect of over 75% in size
# In short: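 Luminescence from an ATXN2-FFLuc reporter in HEK293 cells served as read-out after 24 h compound treatment at 37 degrees C; CellTiter-Fluor fluorescence was recorded first to assess viability.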
# [13] = biological target: DNA dC->dU-editing enzyme APOBEC-3G (Homo sapiens) (UniProt Q9HC16); test: qHTS for inhibitors of Vif-A3G interactions: Validation (AID 588379)
# In short: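 Yellow fluorescence (Ex 488, Em 500-530) of Vif-coexpressing HeLa A3G-eYFP cells, scanned by Acumen cytometer, reports blocked A3G degradation. Cells plated at 700/well overnight at 37 deg C before compound addition, then a further overnight compound incubation at 37 deg C.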
# [14] = biological target: Estrogen receptor (Homo sapiens) (UniProt P03372); test: qHTS assay for small molecule antagonists of estrogen receptor alpha signaling (AID 588513; active = well fitted curve in the direction sought with a large enough effect in the signal ratio, with a control signal flat, not every such curve was filed as active; the % refers to the signal ratio)
# In short: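 ER-alpha-UAS-bla GripTite HEK 293 cells in medium with 2% charcoal/dextran-treated FBS were preincubated 4 h at 37 C, dosed with compound (1:2 titration), stimulated with 0.5nM 17-beta-estradiol for 18 h, then read by CCF4 beta-lactamase fluorescence.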
# [15] = biological target: Peroxisome proliferator-activated receptor delta (Homo sapiens) (UniProt Q03181); test: qHTS assay for small molecule agonists of peroxisome proliferator-activated receptor delta signaling (AID 588534; calls by dose curve)
# In short: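 Titration series tested in agonist mode on beta-lactamase reporter cells; 18 hrs at 37 C after a 5 hr pre-incubation. Readout: CCF4 fluorescence, 2 hrs RT. Hill equation gives EC50 and maximal response.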
# Chain of Peptidyl-prolyl cis-trans isomerase NIMA-interacting 1 (Homo sapiens) (Q13526 whole entry, looked up): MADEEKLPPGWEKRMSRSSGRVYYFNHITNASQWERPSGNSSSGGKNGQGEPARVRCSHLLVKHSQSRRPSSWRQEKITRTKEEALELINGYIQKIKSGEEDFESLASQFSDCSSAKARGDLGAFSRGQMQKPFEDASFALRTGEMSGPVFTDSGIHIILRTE
# Chain of Phosphoglycerate kinase, glycosomal (Trypanosoma brucei brucei) (P07378 whole entry, looked up): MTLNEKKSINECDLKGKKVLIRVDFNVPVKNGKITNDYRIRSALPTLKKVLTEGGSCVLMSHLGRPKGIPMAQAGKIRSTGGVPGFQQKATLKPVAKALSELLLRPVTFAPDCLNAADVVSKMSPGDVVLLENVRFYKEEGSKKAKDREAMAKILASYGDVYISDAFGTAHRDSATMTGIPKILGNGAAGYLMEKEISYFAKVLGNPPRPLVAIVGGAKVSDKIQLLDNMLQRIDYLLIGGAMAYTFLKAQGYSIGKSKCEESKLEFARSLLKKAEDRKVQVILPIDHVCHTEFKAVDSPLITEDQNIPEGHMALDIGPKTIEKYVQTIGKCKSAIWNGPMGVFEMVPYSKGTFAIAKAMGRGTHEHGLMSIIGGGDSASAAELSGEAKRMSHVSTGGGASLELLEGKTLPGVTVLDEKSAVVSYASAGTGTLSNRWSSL
# Chain of phosphoglycerate mutase (Leishmania major) (Q4Q090 1-553): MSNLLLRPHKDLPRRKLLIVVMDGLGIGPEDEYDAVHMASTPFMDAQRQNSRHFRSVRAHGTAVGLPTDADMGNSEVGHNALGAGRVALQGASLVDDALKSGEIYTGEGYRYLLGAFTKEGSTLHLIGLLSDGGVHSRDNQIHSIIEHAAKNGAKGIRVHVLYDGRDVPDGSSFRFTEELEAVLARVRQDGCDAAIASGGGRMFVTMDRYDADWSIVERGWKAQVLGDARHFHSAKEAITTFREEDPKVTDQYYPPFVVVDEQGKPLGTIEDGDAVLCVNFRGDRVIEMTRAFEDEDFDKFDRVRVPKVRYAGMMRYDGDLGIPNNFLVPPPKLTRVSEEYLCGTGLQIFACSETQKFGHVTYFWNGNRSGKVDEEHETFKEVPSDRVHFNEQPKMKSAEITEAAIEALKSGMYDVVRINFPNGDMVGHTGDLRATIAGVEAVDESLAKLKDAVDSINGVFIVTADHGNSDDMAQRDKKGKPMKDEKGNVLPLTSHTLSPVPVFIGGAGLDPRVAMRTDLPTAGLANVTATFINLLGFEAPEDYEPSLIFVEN
# Chain of Ubiquitin carboxyl-terminal hydrolase 1 (Homo sapiens) (O94782 whole entry, looked up): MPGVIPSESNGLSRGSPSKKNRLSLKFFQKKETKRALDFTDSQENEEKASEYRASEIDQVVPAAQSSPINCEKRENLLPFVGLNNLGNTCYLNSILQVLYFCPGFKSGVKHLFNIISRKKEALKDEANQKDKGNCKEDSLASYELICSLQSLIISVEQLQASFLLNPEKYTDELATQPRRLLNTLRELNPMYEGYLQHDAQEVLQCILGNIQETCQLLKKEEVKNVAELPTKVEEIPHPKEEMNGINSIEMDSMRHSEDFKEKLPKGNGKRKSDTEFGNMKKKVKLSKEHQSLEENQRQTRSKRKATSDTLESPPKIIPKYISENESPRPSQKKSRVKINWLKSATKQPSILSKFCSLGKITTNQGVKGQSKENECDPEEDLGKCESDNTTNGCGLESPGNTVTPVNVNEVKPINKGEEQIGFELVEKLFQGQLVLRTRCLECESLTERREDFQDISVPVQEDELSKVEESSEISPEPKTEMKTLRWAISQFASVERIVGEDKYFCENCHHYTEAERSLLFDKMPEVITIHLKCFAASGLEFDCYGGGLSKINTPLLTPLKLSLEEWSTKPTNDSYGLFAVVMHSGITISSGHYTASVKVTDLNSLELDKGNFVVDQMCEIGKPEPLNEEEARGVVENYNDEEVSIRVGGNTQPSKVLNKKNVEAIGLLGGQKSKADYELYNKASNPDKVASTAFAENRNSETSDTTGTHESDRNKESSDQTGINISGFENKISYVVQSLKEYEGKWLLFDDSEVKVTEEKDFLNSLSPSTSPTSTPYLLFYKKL
# Chain of Galactokinase (Homo sapiens) (P51570 whole entry, looked up): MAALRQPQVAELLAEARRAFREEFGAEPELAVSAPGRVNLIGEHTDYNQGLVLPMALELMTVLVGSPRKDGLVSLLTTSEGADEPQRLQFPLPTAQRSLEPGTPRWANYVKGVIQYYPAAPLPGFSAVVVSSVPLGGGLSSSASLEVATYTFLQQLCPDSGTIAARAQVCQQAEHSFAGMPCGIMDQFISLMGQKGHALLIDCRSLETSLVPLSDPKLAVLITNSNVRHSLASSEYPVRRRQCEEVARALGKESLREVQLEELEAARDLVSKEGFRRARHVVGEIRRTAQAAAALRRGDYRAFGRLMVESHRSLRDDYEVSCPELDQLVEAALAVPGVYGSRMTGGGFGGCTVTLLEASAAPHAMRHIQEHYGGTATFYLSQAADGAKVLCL
# Chain of Thyrotropin-releasing hormone receptor (Homo sapiens) (P34981 whole entry, looked up): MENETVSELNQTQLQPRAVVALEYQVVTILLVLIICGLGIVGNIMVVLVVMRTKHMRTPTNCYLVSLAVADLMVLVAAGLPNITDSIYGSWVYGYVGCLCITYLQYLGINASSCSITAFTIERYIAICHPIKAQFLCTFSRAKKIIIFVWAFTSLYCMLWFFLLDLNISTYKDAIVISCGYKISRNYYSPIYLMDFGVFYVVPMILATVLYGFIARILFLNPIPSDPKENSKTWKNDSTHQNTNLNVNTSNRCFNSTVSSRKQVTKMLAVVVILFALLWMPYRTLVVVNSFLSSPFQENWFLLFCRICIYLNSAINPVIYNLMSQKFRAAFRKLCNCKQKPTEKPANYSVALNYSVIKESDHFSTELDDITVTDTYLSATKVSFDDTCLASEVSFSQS
# Chain of DNA dC->dU-editing enzyme APOBEC-3G (Homo sapiens) (Q9HC16 whole entry, looked up): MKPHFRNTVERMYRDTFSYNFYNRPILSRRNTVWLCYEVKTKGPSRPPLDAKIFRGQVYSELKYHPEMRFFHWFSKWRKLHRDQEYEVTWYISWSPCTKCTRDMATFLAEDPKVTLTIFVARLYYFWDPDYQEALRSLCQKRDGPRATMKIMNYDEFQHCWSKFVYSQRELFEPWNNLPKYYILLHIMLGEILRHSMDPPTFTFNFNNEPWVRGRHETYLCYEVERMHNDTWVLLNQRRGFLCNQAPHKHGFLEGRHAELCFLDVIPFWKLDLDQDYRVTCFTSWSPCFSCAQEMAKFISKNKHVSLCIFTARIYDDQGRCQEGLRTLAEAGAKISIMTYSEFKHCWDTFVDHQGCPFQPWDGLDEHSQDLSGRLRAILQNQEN
# Chain of Estrogen receptor (Homo sapiens) (P03372 whole entry, looked up): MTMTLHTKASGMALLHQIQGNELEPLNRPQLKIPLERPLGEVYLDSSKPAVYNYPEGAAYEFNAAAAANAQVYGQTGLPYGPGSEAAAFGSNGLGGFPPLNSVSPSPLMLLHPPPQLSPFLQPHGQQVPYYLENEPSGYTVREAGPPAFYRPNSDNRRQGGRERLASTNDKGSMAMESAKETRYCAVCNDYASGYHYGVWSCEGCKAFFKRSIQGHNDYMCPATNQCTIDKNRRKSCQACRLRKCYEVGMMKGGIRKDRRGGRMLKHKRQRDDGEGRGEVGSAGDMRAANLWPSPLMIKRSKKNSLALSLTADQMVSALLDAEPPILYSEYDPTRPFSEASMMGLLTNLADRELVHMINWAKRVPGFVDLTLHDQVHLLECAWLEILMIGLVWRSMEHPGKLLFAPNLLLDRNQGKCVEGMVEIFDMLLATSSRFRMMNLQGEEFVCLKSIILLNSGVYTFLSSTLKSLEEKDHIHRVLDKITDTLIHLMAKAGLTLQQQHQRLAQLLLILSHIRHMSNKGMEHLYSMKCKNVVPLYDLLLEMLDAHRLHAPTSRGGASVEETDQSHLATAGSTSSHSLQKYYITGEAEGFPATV
# Chain of Peroxisome proliferator-activated receptor delta (Homo sapiens) (Q03181 whole entry, looked up): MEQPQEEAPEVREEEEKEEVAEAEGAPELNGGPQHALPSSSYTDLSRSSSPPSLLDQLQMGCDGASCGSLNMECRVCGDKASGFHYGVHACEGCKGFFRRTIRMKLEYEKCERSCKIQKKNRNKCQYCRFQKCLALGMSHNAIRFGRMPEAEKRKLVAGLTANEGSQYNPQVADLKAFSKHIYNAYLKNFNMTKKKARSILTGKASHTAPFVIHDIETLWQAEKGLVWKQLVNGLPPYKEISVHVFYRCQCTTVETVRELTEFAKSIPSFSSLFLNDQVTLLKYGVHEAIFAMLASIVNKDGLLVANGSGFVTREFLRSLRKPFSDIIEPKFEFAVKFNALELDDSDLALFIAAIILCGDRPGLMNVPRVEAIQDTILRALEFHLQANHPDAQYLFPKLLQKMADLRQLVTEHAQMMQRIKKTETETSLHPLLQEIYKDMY
structure (smiles),measurement,setting,value
C#CCN(C)Cc1ccccc1,outcome,[1],inactive
O=C(c1ccc(F)cc1)C1CCN(CCn2c(=O)[nH]c3ccccc3c2=O)CC1,outcome,[1],inactive
NC(=O)CN1CCCC1=O,activation,[2],-0.312% (inactive)
same,outcome,[3],inactive
same,viability change,[3],-6.84%
same,outcome,[4],inactive
same,outcome,[5],inactive
same,outcome,[6],inactive
same,outcome,[7],inactive
same,outcome,[8],inactive
same,outcome,[9],inactive
same,outcome,[1],inactive
same,Potency,[10],inactive
same,outcome,[11],inactive
same,Potency,[12],inactive
COCCOC(=O)C1=C(C)NC(C)=C(C(=O)OC/C=C/c2ccccc2)C1c1cccc([N+](=O)[O-])c1 (centres undefined),outcome,[1],inactive
OC(CCN1CCCCC1)(c1ccccc1)C1CC2C=CC1C2 (centres undefined),outcome,[1],inactive
CN1CCN(C2Cc3ccccc3Sc3ccc(Cl)cc32)CC1 (centres undefined),outcome,[1],inactive
c1ccc([C@H]2CN3CCSC3=N2)cc1,outcome,[1],inactive
CCCN(CCC)C(=O)C(CCC(=O)O)NC(=O)c1ccccc1 (centres undefined),outcome,[1],inactive
NC(N)=NCCC[C@H](N)C(=O)O,outcome,[1],inactive
CCCCCN(CCCCC)C(=O)C(CCC(=O)O)NC(=O)c1ccc(Cl)c(Cl)c1 (centres undefined),outcome,[1],inactive
Fc1ccc(C(c2ccc(F)cc2)N2CCN(C/C=C/c3ccccc3)CC2)cc1,outcome,[1],inactive
O=C(O)c1nn(Cc2ccc(Cl)cc2Cl)c2ccccc12,activation,[2],0.438% (inactive)
same,outcome,[4],inactive
same,outcome,[5],inactive
same,outcome,[6],inactive
same,outcome,[7],inactive
same,outcome,[8],inactive
same,outcome,[9],inactive
same,outcome,[1],inactive
same,Potency,[10],inactive
same,outcome,[11],inactive
same,Potency,[12],inactive
same,outcome,[13],inactive
CC(C)(C)c1ccc(C(=O)CCCN2CCC(OC(c3ccccc3)c3ccccc3)CC2)cc1,outcome,[1],inactive
Brc1c(NC2=NCCN2)ccc2nccnc12,outcome,[1],inactive
CN(C)CCN(Cc1cccs1)c1ccccn1,outcome,[1],inactive
c1ccc2nc(N3CCNCC3)ccc2c1,activation,[2],-0.562% (inactive)
same,outcome,[5],inactive
same,outcome,[6],inactive
same,Potency,[10],inactive
same,outcome,[13],inactive
Cc1ccc(=O)n(-c2ccccc2)c1,outcome,[1],inactive
CCCCCCCCC(=O)NCc1ccc(O)c(OC)c1,outcome,[5],inactive
same,outcome,[6],inactive
same,Potency,[10],inactive
same,Potency,[14],inactive
same,outcome,[15],inactive
CC(C)(Oc1ccc(CCNC(=O)c2ccc(Cl)cc2)cc1)C(=O)O,outcome,[1],inactive
CC(C(O)c1ccc(O)cc1)N1CCC(Cc2ccccc2)CC1 (centres undefined),outcome,[1],inactive
CC(N)C(=O)OC(C)(C)Cc1ccc(Cl)cc1 (centres undefined),outcome,[5],inactive
same,outcome,[6],inactive
same,outcome,[1],inactive
CN1CCC(=C2c3ccccc3CC(=O)c3sccc32)CC1,outcome,[1],inactive
CCOC(=O)C1=C[C@]2(CC)CCCN3CCc4c(n1c1ccccc41)[C@@H]32,outcome,[1],inactive
Cc1ccc(/C(=C\CN2CCCC2)c2ccccn2)cc1,outcome,[1],inactive
COc1ccccc1N1CCN(CCCNc2cc(=O)n(C)c(=O)n2C)CC1,outcome,[1],inactive
COc1ccc(C(=O)N2CCCC2=O)cc1,activation,[2],0.812% (inactive)
same,outcome,[3],inactive
same,viability change,[3],-4.73%
same,outcome,[5],inactive
same,outcome,[6],inactive
same,outcome,[7],inactive
same,outcome,[8],inactive
same,outcome,[9],inactive
same,Potency,[10],inactive
same,outcome,[11],inactive
same,Potency,[12],inactive
same,outcome,[13],inactive
CN(C)CCOC(c1ccccc1)c1ccccc1,outcome,[1],inactive
O=C1CC2(CCCC2)CC(=O)N1CCCCN1CCN(c2ncccn2)CC1,outcome,[1],inactive
CNCCC(Oc1ccccc1OC)c1ccccc1 (centres undefined),outcome,[1],inactive
CC1=C(CC(=O)O)c2cc(F)ccc2/C1=C\c1ccc(S(C)=O)cc1 (centres undefined),outcome,[1],inactive
C#CCN(C)CCCOc1ccc(Cl)cc1Cl,outcome,[1],inactive
OCc1cc(C(O)CNCCCCCCOCCCCc2ccccc2)ccc1O (centres undefined),outcome,[1],inactive
COc1ccc2c(c1)c(CC(=O)O)c(C)n2C(=O)c1ccc(Cl)cc1,outcome,[1],inactive
CCn1ccnc1CC1COc2ccccc2O1 (centres undefined),outcome,[1],inactive
C[N+](C)(C)CCCCCCCCCC[N+](C)(C)C,outcome,[1],inactive
CCCCNc1ccc(C(=O)OCCN(C)C)cc1,outcome,[1],inactive
Cc1cccc(C)c1NC(=O)C(C)N (centres undefined),outcome,[1],inactive
COc1ccc(CN(CCN(C)C)c2ccccn2)cc1,outcome,[1],inactive
COC(=O)C1=CCCN(C)C1,outcome,[3],inactive
same,viability change,[3],-1.14%
same,outcome,[4],inactive
same,outcome,[5],inactive
same,outcome,[6],inactive
same,outcome,[7],inactive
same,outcome,[8],inactive
same,outcome,[9],inactive
same,outcome,[1],inactive
same,Potency,[10],inactive
same,outcome,[11],inactive
same,Potency,[12],inactive
